The values below come from PubChem BioAssay (NCATS).

SMILES strings stand for the structures. The source made the active and inactive calls. A call without a number means that no potency is given here. The call rests on the fitted dose curve; in most records, active means well fitted curve in the direction sought with a large enough effect; inconclusive means small, poorly fitted or top-dose-only effect, or another doubt; inactive means no such curve, though single readings can be large; an effect the other way counts as inactive or inconclusive.

Sequence of Cytochrome P450 3A4 (Homo sapiens) (P08684 whole entry, looked up): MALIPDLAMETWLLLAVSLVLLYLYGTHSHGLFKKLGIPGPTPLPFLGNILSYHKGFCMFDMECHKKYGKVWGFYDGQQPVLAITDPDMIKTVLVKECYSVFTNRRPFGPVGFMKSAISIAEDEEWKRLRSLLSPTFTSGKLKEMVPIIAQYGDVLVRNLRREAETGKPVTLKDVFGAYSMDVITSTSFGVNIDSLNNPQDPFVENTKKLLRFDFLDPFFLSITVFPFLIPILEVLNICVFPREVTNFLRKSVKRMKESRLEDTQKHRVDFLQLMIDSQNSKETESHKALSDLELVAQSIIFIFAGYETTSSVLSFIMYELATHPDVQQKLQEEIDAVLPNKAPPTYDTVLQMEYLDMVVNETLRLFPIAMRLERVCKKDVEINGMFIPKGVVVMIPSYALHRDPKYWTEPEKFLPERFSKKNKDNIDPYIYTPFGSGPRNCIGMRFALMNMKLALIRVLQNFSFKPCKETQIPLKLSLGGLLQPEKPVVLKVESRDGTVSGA

The target in the first assay is Cytochrome P450 3A4 (Homo sapiens) (UniProt P08684). Nature of the assay: qHTS Assay for Activators of Cytochrome P450 3A4 (AID 885). Further: nearly all actives have a fitted effect of over 65% in size. The conditions noted are these: recombinant CYP3A4, Luciferin-PPXE luminescence, 60 min; series mostly up to 57.1 µM. In a few lines:
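Human CYP3A4 dealkylates Luciferin-PPXE to luciferin, which luciferase detection converts to light. Substrate was at its KM (25uM), buffer 200mM KPO4, reaction 60 min at RT.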
(qHTS replaces the single test concentration by a dilution series.)
For `COc1cc(OC)c(C(C)=O)c(O)c1C`, the Potency entry was “inactive”.
The same measure, in the same setting: the entry for `COc1ccc(-c2coc3c(O)c(OC)ccc3c2=O)cc1` is “inactive”.
Same read-out and setting: the entry for `COc1cc(O)c(C)c(O)c1` is “inactive”; for `C=C1CCC(=O)C(C)CCC2C1CC2(C)C` (stereo not drawn) it is “inactive”.
Still for that read-out and setting: as for `CCCCN1CCCCC1C(=O)Nc1c(C)cccc1C` (stereo not drawn), the entry is “inactive”; as for `CC1(C)C(O)C=C[C@@]2(C)C1CC(=O)O[C@@]1(C)C3=CC(=O)OC(c4ccoc4)[C@]3(C)CCC21` (stereo partly drawn), “inactive”; as for `C=C1C(=O)OC2CC1C(OC(C)=O)CC(C)=CCCC(C)=CCC[C@@]2(C)O` (stereo partly drawn), “inactive”.
As for `CC1(C)CC2C1CCC1(C)OC1CCC2(C)O` (stereo not drawn), the Potency entry is “inactive”.
For `C#C[C@]1(O)CCC2C3CCC4=Cc5oncc5C[C@@]4(C)C3CC[C@@]21C` (stereo partly drawn), the Potency entry is “inactive”.
The same measure, in the same setting: the entry for `Cc1cc(O)c(C=O)c(O)c1C(=O)O` is “inactive”; for `COC(=O)CC1C(C)(C)C(OC(C)=O)[C@@]2(O)C=C3C4CC(=O)OC(c5ccoc5)[C@]4(C)CCC3[C@@]1(C)C2=O` (stereo partly drawn) it is “inactive”.
Take `C=CC(C1=CC(=O)C=CC1=O)c1ccccc1` (stereo not drawn): the Potency entry was “inactive”.
Still for that read-out and setting: the entry for `CC(=O)C1CCC2C3CC(C)C4=CC(=O)CC[C@@]4(C)C3C(O)C[C@@]12C` (stereo partly drawn) is “inactive”; for `CO[C@]12CC(COC(=O)c3cncc(Br)c3)CN(C)[C@@H]1Cc1cn(C)c3cccc2c13` (stereo partly drawn) it is “inactive”.
On the same count and under the same terms, as for `CCOC(=O)C(Cc1ccc(O)cc1)NC(C)=O` (stereo not drawn), the entry is “inactive”.
Turning to `COc1ccc(-c2coc3cc(O)ccc3c2=O)c(OC)c1`, the Potency entry was “inactive”.
On the same count and under the same terms, the entry for `COC(=O)CC1C(C)(C)C(OC(C)=O)C2CC3=C4CC(=O)OC(c5ccoc5)[C@]4(C)CCC3[C@@]1(C)C2=O` (stereo partly drawn) is “inactive”.
The same measure, in the same setting: as for `COC(=O)c1cc(OC)c(=O)c2c(OC)c(OC)ccc2c1`, the entry is “inactive”.
`COc1cc(O)cc(OC)c1OC`: the Potency entry was “inactive”.
The same measure, in the same setting: as for `O=C(NC1CCCCC1)NC1CCCCC1`, the entry is “inactive”; as for `CC1CC2C3CCC4=CC(=O)C=C[C@]4(C)[C@@]3(Cl)C(O)C[C@]2(C)C1(OC(=O)c1ccco1)C(=O)CCl` (stereo partly drawn), “inactive”.
On the same count and under the same terms, the entry for `CC1(C)C[C@@H]2C(=O)CCC3O[C@@]3(C)CCC21` (stereo partly drawn) is “inactive”; for `CC1(C)CC23C(=O)CCC(O)C2(C)CCC13` (stereo not drawn) it is “inactive”; for `COc1cc2cc[n+]3cc4c(OC)c(OC)ccc4cc3c2cc1OC` it is “inactive”.
On the same count and under the same terms, the entry for `COc1ccc(-c2cc(=O)c3c(O)c(OC)c(OC)c(OC)c3o2)cc1OC` is “inactive”.
Take `COC(=O)C1OC(=O)C2O[C@@]23[C@]2(C)C(OC(C)=O)CC4C(C)(C)C(=O)CC[C@]4(C)C2CC[C@@]13C` (stereo partly drawn): the Potency entry was “inactive”.
On to `CC(=O)OC1CC2C(C)(C)C=CC(=O)[C@@]2(C)C2CC[C@@]3(C)C(c4ccoc4)OC(=O)C4OC43[C@]12C` (stereo partly drawn), for which the Potency entry is “inactive”.
Same read-out and setting: the entry for `CCOC(=O)c1c(C)cc(O)c(C=O)c1O` is “inactive”; for `C[C@@H]1CCC2[C@](C)(CO)C(O)CC[C@@]2(C)[C@@]12CC[C@](CO)(CCO)O2` (stereo partly drawn) it is “inactive”.
Still for that read-out and setting: as for `O=C(/C=C/c1ccccc1)c1ccc(O)cc1`, the entry is “inactive”.
Same read-out and setting: the entry for `CC(=O)OC1CC2C(C)(C)C(=O)[C@@H]3OC3[C@@]2(C)C2CC[C@]3(C)C(=CC(=O)OC3c3ccoc3)[C@]12C` (stereo partly drawn) is “inactive”; for `Cc1cc(=O)oc2c(O)c(O)ccc12` it is “inactive”.
Consider `COc1ccc(-c2coc3cc(OC(C)=O)cc(OC(C)=O)c3c2=O)cc1`, for which the Potency result is “inactive”.
Take `COc1ccc(C(=O)c2ccc(O)cc2)c(O)c1O`: the Potency entry is “inactive”.
Turning to `CC12CCC3C(=CCc4cc(O)ccc43)C1CCC2=O` (stereo not drawn), the Potency result was “inactive”.
Same read-out and setting: the entry for `CC(=O)OC1CC(OC(C)=O)[C@]2(C)C(CC(=O)[C@]3(C)C2CC[C@@]2(C)C(C(=O)O)OC(=O)C4OC423)C1(C)C` (stereo partly drawn) is “inactive”; for `COC1=CC(=O)C(C(=O)c2ccccc2)=CC1=O` it is “inactive”.
On to `CC(Oc1ccccc1)C(=O)NC1C(=O)N2C(C(=O)O)C(C)(C)S[C@@H]12` (stereo partly drawn), for which the Potency entry is “inactive”.
Same read-out and setting: the entry for `CC(=O)O[C@](C)(CCC=C(C)C)C1CC=C(C)CC1` (stereo partly drawn) is “inactive”.

Tested on in a further assay: not listed separately
Nature of the assay: Confirmation and Secondary Assay for Modulators of Hemoglobin Beta Chain Splicing at IVS2 654 locus (AID 910).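 Further: per-well total GFP intensity by laser scanning cytometry after 2-day treatment.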 The conditions noted are these: HeLa EGFP-654 splicing reporter, GFP fluorescence, 48 h; series mostly up to 46.1 µM. The method, boiled down: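 HeLa cells stably carrying EGFP interrupted by mutant beta-globin IVS2-654 intron (CMV-driven) were treated with compound for 2 days at 37C; corrected splicing was scored as total peak GFP intensity per well (488 nm excitation, 500-520 nm emission).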
For the molecule `COc1cc(OC)c(C(C)=O)c(O)c1C`, the Potency entry was “inactive”.
Take `COc1ccc(-c2coc3c(O)c(OC)ccc3c2=O)cc1`: the Potency entry was “inactive”.
For the molecule `COc1cc(O)c(C)c(O)c1`, the Potency entry was “inactive”.
The same measure, in the same setting: as for `C=C1CCC(=O)C(C)CCC2C1CC2(C)C` (stereo not drawn), the entry is “inactive”; as for `CCCCN1CCCCC1C(=O)Nc1c(C)cccc1C` (stereo not drawn), “inactive”; as for `CC1(C)C(O)C=C[C@@]2(C)C1CC(=O)O[C@@]1(C)C3=CC(=O)OC(c4ccoc4)[C@]3(C)CCC21` (stereo partly drawn), “inactive”.
On the same count and under the same terms, as for `C=C1C(=O)OC2CC1C(OC(C)=O)CC(C)=CCCC(C)=CCC[C@@]2(C)O` (stereo partly drawn), the entry is “inactive”; as for `CC1(C)CC2C1CCC1(C)OC1CCC2(C)O` (stereo not drawn), “inactive”; as for `C#C[C@]1(O)CCC2C3CCC4=Cc5oncc5C[C@@]4(C)C3CC[C@@]21C` (stereo partly drawn), “inactive”.
Same read-out and setting: as for `Cc1cc(O)c(C=O)c(O)c1C(=O)O`, the entry is “inactive”; as for `COC(=O)CC1C(C)(C)C(OC(C)=O)[C@@]2(O)C=C3C4CC(=O)OC(c5ccoc5)[C@]4(C)CCC3[C@@]1(C)C2=O` (stereo partly drawn), “inactive”; as for `C=CC(C1=CC(=O)C=CC1=O)c1ccccc1` (stereo not drawn), “inactive”.
`CC(=O)C1CCC2C3CC(C)C4=CC(=O)CC[C@@]4(C)C3C(O)C[C@@]12C` (stereo partly drawn): the Potency entry is “inactive”.
Same read-out and setting: as for `CO[C@]12CC(COC(=O)c3cncc(Br)c3)CN(C)[C@@H]1Cc1cn(C)c3cccc2c13` (stereo partly drawn), the entry is “inactive”; as for `CCOC(=O)C(Cc1ccc(O)cc1)NC(C)=O` (stereo not drawn), “inactive”.
On to `COc1ccc(-c2coc3cc(O)ccc3c2=O)c(OC)c1`, for which the Potency result was “inactive”.
With `COC(=O)CC1C(C)(C)C(OC(C)=O)C2CC3=C4CC(=O)OC(c5ccoc5)[C@]4(C)CCC3[C@@]1(C)C2=O` (stereo partly drawn), the Potency entry is “inactive”.
Same read-out and setting: the entry for `COC(=O)c1cc(OC)c(=O)c2c(OC)c(OC)ccc2c1` is “inactive”; for `COc1cc(O)cc(OC)c1OC` it is “inactive”; for `O=C(NC1CCCCC1)NC1CCCCC1` it is “inactive”.
On to `CC1CC2C3CCC4=CC(=O)C=C[C@]4(C)[C@@]3(Cl)C(O)C[C@]2(C)C1(OC(=O)c1ccco1)C(=O)CCl` (stereo partly drawn), for which the Potency result is “inactive”.
The same measure, in the same setting: as for `CC1(C)C[C@@H]2C(=O)CCC3O[C@@]3(C)CCC21` (stereo partly drawn), the entry is “inactive”; as for `CC1(C)CC23C(=O)CCC(O)C2(C)CCC13` (stereo not drawn), “inactive”.
For `COc1cc2cc[n+]3cc4c(OC)c(OC)ccc4cc3c2cc1OC`, the Potency result was “inactive”.
On the same count and under the same terms, the entry for `COc1ccc(-c2cc(=O)c3c(O)c(OC)c(OC)c(OC)c3o2)cc1OC` is “inactive”; for `COC(=O)C1OC(=O)C2O[C@@]23[C@]2(C)C(OC(C)=O)CC4C(C)(C)C(=O)CC[C@]4(C)C2CC[C@@]13C` (stereo partly drawn) it is “inactive”.
Regarding `CC(=O)OC1CC2C(C)(C)C=CC(=O)[C@@]2(C)C2CC[C@@]3(C)C(c4ccoc4)OC(=O)C4OC43[C@]12C` (stereo partly drawn), the Potency result is “inactive”.
Same read-out and setting: as for `CCOC(=O)c1c(C)cc(O)c(C=O)c1O`, the entry is “inactive”.
The same measure, in the same setting: the entry for `C[C@@H]1CCC2[C@](C)(CO)C(O)CC[C@@]2(C)[C@@]12CC[C@](CO)(CCO)O2` (stereo partly drawn) is “inactive”; for `O=C(/C=C/c1ccccc1)c1ccc(O)cc1` it is “inactive”; for `CC(=O)OC1CC2C(C)(C)C(=O)[C@@H]3OC3[C@@]2(C)C2CC[C@]3(C)C(=CC(=O)OC3c3ccoc3)[C@]12C` (stereo partly drawn) it is “inactive”.
Still for that read-out and setting: the entry for `Cc1cc(=O)oc2c(O)c(O)ccc12` is “inactive”.
Regarding `COc1ccc(-c2coc3cc(OC(C)=O)cc(OC(C)=O)c3c2=O)cc1`, the Potency result is “inactive”.
As to `COc1ccc(C(=O)c2ccc(O)cc2)c(O)c1O`, the Potency entry is “inactive”.
Same read-out and setting: the entry for `CC12CCC3C(=CCc4cc(O)ccc43)C1CCC2=O` (stereo not drawn) is “inactive”; for `CC(=O)OC1CC(OC(C)=O)[C@]2(C)C(CC(=O)[C@]3(C)C2CC[C@@]2(C)C(C(=O)O)OC(=O)C4OC423)C1(C)C` (stereo partly drawn) it is “inactive”; for `COC1=CC(=O)C(C(=O)c2ccccc2)=CC1=O` it is “inactive”.
For `CC(Oc1ccccc1)C(=O)NC1C(=O)N2C(C(=O)O)C(C)(C)S[C@@H]12` (stereo partly drawn), the Potency result is “inactive”.
Consider `CC(=O)O[C@](C)(CCC=C(C)C)C1CC=C(C)CC1` (stereo partly drawn), for which the Potency result was “inactive”.
